In the supplement of paper PMC13380429 one finds morphology score and SARS-CoV-2 infection rate data, which are given here for 27 compounds.

Structures are written as SMILES.

Assay [1] deals with Vero E6 infected with SARS-CoV-2. Nature of the assay: morphology score (similarity to uninfected cells); higher = more like uninfected cells. The note with it: 24 h.
For assay [2] the test system is unchanged. In words: SARS-CoV-2 infection rate relative to infected DMSO; higher = more infection, active = 60 or less. The following applies: 24 h.

On to `Clc1ccccc1C(c1ccccc1)(c1ccccc1)n1ccnc1` [clotrimazole] (10 µM), for which, in assay [1], the morphology score worked out at 0.254. Also, in assay [2], the SARS-CoV-2 infection rate was 78.5% (inactive).

Compound `CC1=NN(c2ccc(C)c(C)c2)C(=O)/C1=N\Nc1cccc(-c2cccc(C(=O)O)c2)c1O` [eltrombopag] (10 µM) showed a morphology score in assay [1] of 0.143. The SARS-CoV-2 infection rate in assay [2] is 99% (inactive).

With `COc1cc2c(NC3CCN(C(C)C)CC3)nc(C3CCCCC3)nc2cc1OCCCN1CCCC1` (10 µM), in assay [1], the morphology score is 0.297. In assay [2], the SARS-CoV-2 infection rate was 22.5% (active).

As for `CN(C)C(=O)Oc1cc(OC(=O)N(C)C)cc(C(O)CNC(C)(C)C)c1` (centres undefined) [bambuterol] (10 µM), the morphology score in assay [1] is -0.145. Further, the SARS-CoV-2 infection rate in assay [2] was 114% (inactive).

Take `C=CC(=O)N1CCC[C@@H](n2nc(-c3ccc(Oc4ccccc4)cc3)c3c(N)ncnc32)C1` [ibrutinib] (10 µM): the morphology score in assay [1] worked out at 0.197. The SARS-CoV-2 infection rate in assay [2] was 109% (inactive).

Compound `COC(=O)CC[C@@H]1N=C(c2ccccn2)c2cc(Br)ccc2-n2c(C)cnc21` [remimazolam] (10 µM) had a morphology score in assay [1] of 0.132. In assay [2], the SARS-CoV-2 infection rate is 95% (inactive).

As to `CN(Cc1cnc2nc(N)nc(N)c2n1)c1ccc(C(=O)N[C@@H](CCC(=O)O)C(=O)O)cc1` [methotrexate] (10 µM), in assay [1], the morphology score is -0.183. Also, the SARS-CoV-2 infection rate in assay [2] was 100% (inactive).

`OCc1cc(C(O)CNCCCCCCOCCCCc2ccccc2)ccc1O` (centres undefined) [salmeterol] (10 µM): the morphology score in assay [1] came out at 0.465. Moreover, the SARS-CoV-2 infection rate in assay [2] was 54.5% (active).

In assay [1], `CCCCCCCCCCCC(=O)O` [lauric-acid] (10 µM) came in with a morphology score of 0.185. Also, in assay [2], the SARS-CoV-2 infection rate is 96.5% (inactive).

In turn, `C[C@H](NC(=O)C(C)(C)Oc1ccc(C(F)(F)F)cn1)[C@@H](Cc1ccc(Cl)cc1)c1cccc(C#N)c1` [taranabant] (10 µM) displayed a morphology score in assay [1] of 0.1. Moreover, the SARS-CoV-2 infection rate in assay [2] is 101% (inactive).

In assay [1], `COc1ccc(COc2ccc(Cc3cnc(N)nc3N)cc2OC)cc1` (10 µM) displayed a morphology score of -0.072. In addition, the SARS-CoV-2 infection rate in assay [2] was 112% (inactive).

The compound `CCCCNNC(=O)c1ccc(Br)cc1` (0.833333 µM) returned a morphology score in assay [1] of -0.294. For the same compound, the SARS-CoV-2 infection rate in assay [2] was 116% (inactive).

`CC(C)(C)NCC(O)CSc1nc(-c2ccc(C(N)=O)s2)cs1` (centres undefined) [arotinolol] (10 µM) registered a morphology score in assay [1] of 0.0582. Also, the SARS-CoV-2 infection rate in assay [2] is 106% (inactive).

Regarding `Cc1ccc(NC(=O)c2ccc(CN3CCN(C)CC3)cc2)cc1Nc1nccc(-c2cccnc2)n1` [imatinib] (10 µM), the morphology score in assay [1] worked out at 0.738. Besides, the SARS-CoV-2 infection rate in assay [2] was 37% (active).

For the compound `CCn1cnc2c(Nc3cccc(Cl)c3)nc(N[C@@H]3CCCC[C@@H]3N)nc21` (0.833333 µM), in assay [1], the morphology score is -0.35. The SARS-CoV-2 infection rate in assay [2] was 114% (inactive).

Compound `CCNC1=Nc2ccc(Cl)cc2C(C)(c2ccccc2)O1` (centres undefined) [etifoxine] (10 µM) came in with a morphology score in assay [1] of 0.159. Further, in assay [2], the SARS-CoV-2 infection rate is 106% (inactive).

Compound `O=C1CC[C@@]2(O)[C@H]3Cc4ccc(O)c5c4[C@@]2(CCN3CC2CC2)[C@H]1O5` (10 µM) yielded a morphology score in assay [1] of -0.0472. Besides, the SARS-CoV-2 infection rate in assay [2] is 106% (inactive).

`CCCCN(CCCC)C(=O)CN1C[C@H](c2ccc3c(c2)OCO3)[C@@H](C(=O)O)[C@@H]1c1ccc(OC)cc1` [atrasentan] (10 µM) registered a morphology score in assay [1] of 0.0179. Moreover, the SARS-CoV-2 infection rate in assay [2] was 108% (inactive).

Take `O=C(O[C@@H]1Cc2c(O)cc(O)cc2O[C@@H]1c1cc(O)c(O)c(O)c1)c1cc(O)c(O)c(O)c1` [epigallocatechin-gallate-(-)] (10 µM): the morphology score in assay [1] worked out at 0.156. The SARS-CoV-2 infection rate in assay [2] was 100% (inactive).

In assay [1], `CCn1cc(C(=O)O)c(=O)c2ccc(-c3ccncc3)cc21` [rosoxacin] (10 µM) had a morphology score of 0.148. For the same compound, the SARS-CoV-2 infection rate in assay [2] was 112% (inactive).

In turn, `O=c1[nH]c2ccc(Cl)cc2c(N[C@@H]2CN3CCC2CC3)c1-c1nc2ccccc2[nH]1` (10 µM) returned a morphology score in assay [1] of -0.162. In assay [2], the SARS-CoV-2 infection rate is 110% (inactive).

For `CO[C@H]1/C=C/O[C@@]2(C)Oc3c(C)c(O)c4c(O)c(c(/C=N/N=C/N5CCCCC5)c(O)c4c3C2=O)NC(=O)/C(C)=C\C=C\[C@H](C)[C@H](O)[C@@H](C)[C@@H](O)[C@@H](C)[C@H](OC(C)=O)[C@@H]1C` (10 µM), in assay [1], the morphology score worked out at 0.053. Also, the SARS-CoV-2 infection rate in assay [2] is 108% (inactive).

Compound `CC(=O)c1cc2c(o1)C(=O)c1ccccc1C2=O` [napabucasin] (0.833333 µM) came in with a morphology score in assay [1] of 0.309. Also, the SARS-CoV-2 infection rate in assay [2] is 89% (inactive).

Compound `O=C(/C=C/c1ccc(O)c(O)c1)O[C@H](Cc1ccc(O)c(O)c1)C(=O)O` [rosmarinic-acid] (10 µM) came in with a morphology score in assay [1] of 0.152. Moreover, the SARS-CoV-2 infection rate in assay [2] was 94.5% (inactive).

`COc1cc(C(=O)OCCCN2CCCN(CCCOC(=O)c3cc(OC)c(OC)c(OC)c3)CC2)cc(OC)c1OC` [dilazep] (0.833333 µM) displayed a morphology score in assay [1] of -0.00497. In assay [2], the SARS-CoV-2 infection rate is 106% (inactive).

For the compound `Nc1ccc(S(N)(=O)=O)cc1` [sulfanilamide] (10 µM), in assay [1], the morphology score came to 0.0892. In assay [2], the SARS-CoV-2 infection rate is 103% (inactive).

Regarding `NS(=O)(=O)NCCNc1nonc1/C(=N/O)Nc1ccc(F)c(Br)c1` (10 µM), the morphology score in assay [1] worked out at 0.162. In assay [2], the SARS-CoV-2 infection rate was 112% (inactive).
